Screens from PubChem BioAssay.
Calb FLC – C. albicans growth inhibition with fluconazole, primary screen, CaCi-2 strain, Alamar Blue fluorescence. C. albicans CaCi-2 (fluconazole-resistant clinical isolate) + fluconazole, 48 h. 0.57% of 300,000 active. growth inhibition, % (no concentration beside the values);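 active = growth inhibition above about 58% in most replicates, limit read from the data, passing the limit was not always enough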;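 also: all wells also contain fluconazole at 8 µg/ml as a sub-toxic cotreatment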
E coli growth-1 – E. coli V3065 growth inhibition, primary screen, counter-screen for AddAB inhibitor project, absorbance, OD600 | 0.27% of 330,000 active | 18 h | inhibition, % at 11.9 µM | AID 449728, 2010;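 active = inhibition above the campaign's mean inhibition across all tested compounds plus 3 SD, cut at about 9.9% in these data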;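 also: uninfected addAB+ strain grown without phage in ampicillin broth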
Tat transport – E. coli Tat export inhibitors, primary screen, MC4100, TorA-mCherry reporter, fluorescence, single point; 0.036% of 340,000 active; inhibition, % at 10 µM;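 active = mean replicate inhibition at least 50% and at least half of replicates individually reaching 50%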;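 also: exported cargo escapes ClpAP degradation while cytoplasmic cargo is degraded and loses fluorescence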
AddAB inh – growth inhibition of E. coli expressing H. pylori AddAB, primary screen, AddAB inhibitor project, absorbance | inhibition, % at 11.9 µM | 0.29% of 330,000 active | AID 435030, 2010; in the data active = inhibition above about 12%
phage Ecoli inh – growth loss of phage-infected E. coli, primary screen, RecBCD inhibitor project, absorbance, with phage, HTS | inhibition, % at 11.9 µM | 0.26% of 360,000 active; in the data active = inhibition above about 11%
E coli growth-2 – E. coli growth inhibition, primary screen, OD600 | Escherichia coli growth, 23 h; stronger effect = lower value | OD600 absorbance (test concentration not listed) | 0.21% of 330,000 active | AID 1053175, 2014;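 active = OD600 absorbance below the run mean of sample wells minus 3.6 SD, in any replicate, cut at about 0.56 in these data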
Of the large screens only hits and unclear results are named; the others gave an inactive call; ! = not confirmed by another sample. This is a sample that favours compounds with a hit; in the whole collection about 0.9% have one here.

O=C(NCc1cc([N+](=O)[O-])ccc1O)c1cccnc1Sc1ccccc1Cl	Calb FLC 86
CC(C)(C)CC(=O)Nc1nnc(C(F)(F)F)s1	Calb FLC 82
COc1cc(C=NNc2ncc(C(F)(F)F)cc2Cl)cc(OC)c1OC	none (no result: Calb FLC, E coli growth-1, Tat transport, AddAB inh, phage Ecoli inh)
CC(=NNC(=O)c1ccncc1)c1cccc(NC(=O)c2ccc(Cl)s2)c1	none (no result: Calb FLC, E coli growth-1, Tat transport, AddAB inh, phage Ecoli inh)
Cc1cc(C(=O)N/N=C/c2ccc(O)c(O)c2O)c(C)n1-c1ccccc1	phage Ecoli inh 20 (no result: E coli growth-1, AddAB inh, E coli growth-2)
COc1cc(SC)ccc1C(=O)OCC(=O)NC1CC1	Calb FLC 98
Cn1cc(C=NO)nc2c(=O)n(-c3ccccc3)c(=O)nc1-2	none (no result: Calb FLC, E coli growth-1, Tat transport, AddAB inh, phage Ecoli inh)
CC1(C)CC(N2CCN(Cc3ccccc3)CC2)=CC(=[N+]2CCCCC2)C1	Calb FLC 83
Cc1ccc(S(=O)(=O)N2CCC(C(=O)NNC(=O)c3ccccc3O)CC2)cc1	none
COc1cccc(-c2nnc(NC(=O)c3ccc4ncsc4c3)o2)c1	Calb FLC 107
O=C(NN=Cc1cc([N+](=O)[O-])ccc1O)c1c[nH]c2ccccc12	none (no result: Calb FLC, E coli growth-1, Tat transport, AddAB inh, phage Ecoli inh)
O=C1c2cccnc2C(=O)N1CNc1ccc(Cl)cc1	Calb FLC 134
Cc1ccc2cc(/C=C(\C#N)C(N)=O)c(N3CCCCC3)nc2c1	none
C(=C\c1ccccc1)/C=N/Nc1nc(N2CCCCC2)nc(N2CCCCC2)n1	Calb FLC 93 (no result: E coli growth-2)
CC(=O)c1ccc(NC(=O)Nc2cccc3ccccc23)cc1	Calb FLC 81 (no result: E coli growth-1, AddAB inh)
Cc1nc2sc(C(c3cccc(F)c3)N3CCCC(C)C3)c(O)n2n1 (stereo not drawn)	Calb FLC 85
O=C(N/N=C/c1ccncc1)c1cc2ccccc2cc1O	Calb FLC 91 (no result: E coli growth-1, AddAB inh, E coli growth-2)
Cn1c(=O)n(CC#N)c2ccccc21	Calb FLC 102
O=C(Nc1cccnc1)c1ccc(NS(=O)(=O)c2cccc([N+](=O)[O-])c2)cc1	E coli growth-2 0.31
O=C(NN=Cc1ccsc1)c1ccc2c(c1)OCO2	none (no result: Calb FLC, E coli growth-1, Tat transport, AddAB inh, phage Ecoli inh)
COc1cc(C(=O)Oc2c(OC)cc(C(=S)N3CCOCC3)cc2OC)cc(OC)c1OC	none
Cc1ccc(/C=C/C(=O)Nc2ccc(S(N)(=O)=O)cc2)o1	none
O=C(CSC(=S)N1CCOCC1)Nc1nccs1	none
COc1ccc(C2C=CCN(S(=O)(=O)c3cccc4cccnc34)C(C)C(=O)N2Cc2ccc(F)cc2)cc1 (stereo not drawn)	none (no result: Calb FLC, E coli growth-1, Tat transport, AddAB inh, phage Ecoli inh)
CC1(C)CC(N2CCCC2)=CC(=[N+]2CCCC2)C1	Calb FLC 120
COc1cc(OC)cc(C(=O)NNC(=O)Cc2ccc(OC)c(S(=O)(=O)N3CCOCC3)c2)c1	Calb FLC 110
CCOC(=O)c1cnc(-n2cc(C)cn2)nc1Nc1ccccc1OCC	Calb FLC 99
OCCC1CC(O)C(O)[C@]2(CCCc3ccccc3O2)O1 (stereo partly drawn)	none (no result: Calb FLC, E coli growth-1, Tat transport, AddAB inh, phage Ecoli inh)
CCCCN1C(Nc2ccccc2)=NCC1C (stereo not drawn)	none (no result: Calb FLC, E coli growth-1, Tat transport, AddAB inh, phage Ecoli inh)
CCC(C)C1NC(=O)c2cc([N+](=O)[O-])cc(F)c2NCCCCC(C(N)=O)NC(=O)C(CC(N)=O)NC1=O (stereo not drawn)	none (no result: Calb FLC, E coli growth-1, Tat transport, AddAB inh, phage Ecoli inh)
O=C(NN=Cc1cccs1)c1cncc(Br)c1	none (no result: Calb FLC, E coli growth-1, Tat transport, AddAB inh, phage Ecoli inh)
O=C1CCC=CCC(CC(=O)N(CCO)Cc2ccccc2)C(=O)NC(Cc2c[nH]c3ccccc23)CO1 (stereo not drawn)	none (no result: Calb FLC, E coli growth-1, Tat transport, AddAB inh, phage Ecoli inh)
O=[N+]([O-])c1ccc(O)c(/C=N/NC(=S)Nc2ccc(Cl)cc2Cl)c1	Calb FLC 101 (no result: E coli growth-2)
O=C(NC(=S)NNC(=O)c1cnccn1)c1ccc(Cl)cc1	Calb FLC 94
CCCCCCCCCCCCCCCCn1cc[n+](C)c1	Calb FLC 86!, Tat transport inconclusive, E coli growth-2 0.066
COc1ccc(C(=O)NNc2ccccc2)cc1OC	Calb FLC 106
CCOc1ccc(OCC(=O)Nc2ccccc2C(F)(F)F)cc1	none
C#CCOC(=O)CCC(=O)NCCc1ccccc1	none
COc1ccc(C(=O)NC(=S)NNC(=O)c2cnccn2)cc1	Calb FLC 118, E coli growth-2 0.43
CCn1nnnc1NC(=O)c1cc(Cl)c(OC)c(Cl)c1	Calb FLC 76
FC(F)(F)c1nc2ccccc2nc1NN=Cc1ccccc1	none (no result: Calb FLC, E coli growth-1, Tat transport, AddAB inh, phage Ecoli inh)
COC(=O)C(NCc1cccc(CNC(C(=O)OC)c2ccccc2)c1)c1ccccc1 (stereo not drawn)	none (no result: Calb FLC, E coli growth-1, Tat transport, AddAB inh, phage Ecoli inh)
C[C@@]12C(=O)N(CC3CCCO3)CC(=O)N1C1c3cc(Cl)ccc3OCC1C2c1ccccc1 (stereo partly drawn)	none (no result: Calb FLC, E coli growth-1, Tat transport, AddAB inh, phage Ecoli inh)
O=C(CCN1CCN(c2ccccc2)CC1)N/N=C/c1ccc(O)c(O)c1O	Calb FLC 114 (no result: E coli growth-1, AddAB inh, E coli growth-2)
O=C(NC(Cc1ccccc1)C(=O)O)C(=Cc1ccc(F)cc1)NC(=O)c1ccccc1 (stereo not drawn)	none (no result: Calb FLC, E coli growth-1, Tat transport, AddAB inh, phage Ecoli inh)
CN1N=C(C=Cc2ccccc2)CCC1=O	none (no result: Calb FLC, E coli growth-1, Tat transport, AddAB inh, phage Ecoli inh)
Cc1cccc2cc(CNCC3CCCO3)c(Cl)nc12 (stereo not drawn)	Calb FLC 99
Cc1cc(C)n(-c2nc(SCCN(C)C)c3c4c(sc3n2)CCCC4)n1	Calb FLC 79
O=C1CCc2ccc(OCCCCN3CCN(c4cccc(Cl)c4Cl)CC3)cc2N1	Calb FLC 105
O=c1nc(/C=C/c2cc([N+](=O)[O-])ccc2Cl)cc(C(F)(F)F)[nH]1	Calb FLC 89
CCc1cc(CC)c(C=NNC(N)=O)c(CC)c1	none (no result: Calb FLC, E coli growth-1, Tat transport, AddAB inh, phage Ecoli inh)
O=C(NN=Cc1ccncc1)c1ccccc1	none (no result: Calb FLC, E coli growth-1, Tat transport, AddAB inh, phage Ecoli inh)
Oc1ccc(Br)cc1C=Nn1cnc2ccccc21	none (no result: Calb FLC, E coli growth-1, Tat transport, AddAB inh, phage Ecoli inh)
O=C(NN=Cc1cc(Br)cc(Br)c1O)c1cccc(S(=O)(=O)N2CCOCC2)c1	none (no result: Calb FLC, E coli growth-1, Tat transport, AddAB inh, phage Ecoli inh)
C/C(=N\O)c1cc(Cl)cc(Cl)c1O	Calb FLC 77 (no result: E coli growth-2)
COc1ccc(C=NNC(=O)c2nc(Cl)c(Cl)c(N)c2Cl)cc1COc1ccccc1F	none (no result: Calb FLC, E coli growth-1, Tat transport, AddAB inh, phage Ecoli inh)
CC(=O)NN=Cc1cc(C)n(-c2ccc(Br)cc2)c1C	none (no result: Calb FLC, E coli growth-1, Tat transport, AddAB inh, phage Ecoli inh)
COc1cccc(C(=O)Nc2nnc(-c3ccc(F)cc3)o2)c1	Calb FLC 83
CCCCN=c1scc(-c2ccc3c(c2)NC(=O)CO3)n1N=C1CCCC1	none (no result: phage Ecoli inh)
CCCn1c(N)c(C(=O)COC(=O)c2c(C)noc2C)c(=O)n(C)c1=O	Calb FLC 100
C[C@@H]1Cc2c(O)c(O)cc(O)c2C(=O)O1	none (no result: phage Ecoli inh)
C=CCn1c(C)cc(C(=O)CSc2nc(N)cc(N)n2)c1C	Calb FLC 108
O=C1NC2(CCC3(CC2)OCCO3)NN1c1ccccc1	Calb FLC 120
COC(=O)C1=C(C(=O)OC)C2N(C)c3ccc(OC)cc3[C@@]23CC(C(=O)OC)N(S(=O)(=O)c2ccc([N+](=O)[O-])cc2)C3=N1 (stereo partly drawn)	none (no result: Calb FLC, E coli growth-1, Tat transport, AddAB inh, phage Ecoli inh)
CC1CCCC2(C1)NC(=S)N(c1ccccc1)N2 (stereo not drawn)	Calb FLC inconclusive
O=C(NCc1ccco1)c1ccccc1NS(=O)(=O)c1ccc(Br)s1	Calb FLC 108
COc1cc(-c2noc(C)c2C=Cc2ccc(OC(C)=O)cc2)cc(OC)c1OC	none (no result: Calb FLC, E coli growth-1, Tat transport, AddAB inh, phage Ecoli inh)
